From PubChem BioAssay (EPA / NIEHS)
Calls of active or inactive are those of the source. How the source made its calls: active means hit-call score of the fitted dose curve at least 0.9, where 1 is the maximum; inactive means score below 0.9.

read-out: Nuclear factor erythroid 2-related factor 2 (Homo sapiens) (UniProt Q16236); test: LTEA_HepaRG_NFE2L2: Life Technologies and Expression Analysis (LTEA) Assay for Nuclear factor erythroid 2-related factor 2 (NFE2L2) Transcription Factor using HepaRG (AID 2283527); details: mRNA level, 48 h; actives raise or lower the signal;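 on outcome: TaqMan qRT-PCR transcript level normalised to ACTB GAPDH and POLR2A housekeeping genes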
Method: LTEA_HepaRG is a cell based, multiplexed-readout assay that uses HepaRG, a human liver cell line, with measurements taken at 48 hours after chemical dosing on a 96-well plate.LTEA_HepaRG_NFE2L2 is one of 102 assay component(s) measured in the LTEA HepaRG cell culture assay. It is a marker of Inflammation/injury.Data from the assay component LTEA_HepaRG_NFE2L2 was analyzed into 1 endpoint. This assay endpoint, LTEA_HepaRG_NFE2L2, was analyzed with bidirectional fitting relative to DMSO as the negative control and baseline of activity. Using a type of inducible reporter, measures of mRNA induction for gain or loss-of-signal activity can be used to understand regulation of transcription factor activity. To generalize the intended target to other relatable targets, this assay endpoint is annotated to the dna binding intended target family, where the subfamily is basic leucine zipper.
A total of 1060 chemcials from the ToxCast library were tested in eight-point concentration-response experiments. Cell culture and cytotoxicity assays were conducted at Thermo Fisher Scientific's Custom Services facility (Madison, WI). A single lot of human HepaRG cells (Thermo Fisher Scientific, Frederick, MD) was used for the cell culture experiments. 96-well format collagen type I coated plates of human HepaRG cells were prepared using established methods. Briefly, cryopreserved HepaRG cells were thawed, plated at a density of approximately 100,000 cells/well in HepaRG Thaw, Plate, and General Purpose media (HPRG770, Thermo Fisher Scientific), and incubated for 48 hours. 0.5% DMSO was selected as vehicle control to balance the requisite need of DMSO in HepaRG cultures to maintain differentiation (for example, baseline metabolism, proportions of hepatocytes vs. cholangiocytes), while enabling further hepatic receptor pathway activation (for example, PXR and CAR) in response to chemical exposure. 48 hours after plating, the culture medium was replaced with HepaRG Serum-Free Incudtion Media. Cells were exposed to each test chemical in duplicate and maintained in CO2 incubators for another 48 hours. Chemical plates were thawed to room temperature and 200x concentrations of treatment groups were prepared. 8-point conentration-reponse curves were made with the highest exposure at 100 uM, followed by half-log dilutions, all in 0.5% DMSO. Each test plate contained variouse controls, induction positive controls (1mM phenobarbital), cytotoxicity positive controls ([…] aflatoxin B1), vehicle controls (0.5% DMSO), and total lysis controls (0.5% DMSO). Cell morphology images were taken using an Essen IncuCyte FLR automated microscope, with six 96-well plates imaged in about 24 minutes. Images were captured and exported and JPEG files. Spent culture media was transfered to black-well plates for the LDH assay, and remaining media was sorted at -80 C for later use. Cells were treated with RLT buffer and frozen until shipped for gene expression analysis. Total RNA was isolated from the cell suspension in 75 uL of Buffer RLT (Qiagen, Germantown, MD 20874) by Quintiles/Expression Analysis (Durham, NC) using a custom isolation procedure. Total RNA from each plate well was transferred to a preamplification plate. Fluidigm's 96.96 Dynamic ArrayTM (Fluidigm, Amsterdam, the Netherlands) technology was used for gene expression analyses by quantitative reverse transcription polymerase chain reaction (qRT-PCR, performed by Quintiles/Expression Analysis, Durham, NC)89. Standard TaqManTM Assays (Applied Biosystems/ThermoFisher Scientific, Foster City, CA) were used to assess the expression of 93 genes selected based on their selectivity and sensitivity to important hepatic receptors known to be modulated by environmental chemicals; importance in human hepatocyte functionality; and hepatotoxicity. […]

Nuclear factor erythroid 2-related factor 2 (Homo sapiens), sequence (Q16236 whole entry, looked up): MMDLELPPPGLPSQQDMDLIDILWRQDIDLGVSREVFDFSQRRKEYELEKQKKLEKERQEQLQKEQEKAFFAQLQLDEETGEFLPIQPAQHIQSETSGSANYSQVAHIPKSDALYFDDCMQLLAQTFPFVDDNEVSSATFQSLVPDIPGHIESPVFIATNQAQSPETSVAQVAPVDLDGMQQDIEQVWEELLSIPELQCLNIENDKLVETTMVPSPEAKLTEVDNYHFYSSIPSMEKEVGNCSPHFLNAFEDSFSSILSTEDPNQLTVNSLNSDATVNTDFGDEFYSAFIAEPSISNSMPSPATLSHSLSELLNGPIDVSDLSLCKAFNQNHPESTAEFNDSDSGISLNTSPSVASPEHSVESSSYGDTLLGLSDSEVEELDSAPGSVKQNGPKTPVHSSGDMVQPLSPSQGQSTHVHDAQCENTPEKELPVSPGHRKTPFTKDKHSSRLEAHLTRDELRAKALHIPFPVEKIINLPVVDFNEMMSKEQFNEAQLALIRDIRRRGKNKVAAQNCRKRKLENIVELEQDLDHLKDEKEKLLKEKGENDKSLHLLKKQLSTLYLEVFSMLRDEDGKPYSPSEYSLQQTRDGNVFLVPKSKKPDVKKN

SMILES | outcome | AC50
CC[C@@H]1C[C@H](N(Cc2cc(C(F)(F)F)cc(C(F)(F)F)c2)C(C)=O)c2cc(C(F)(F)F)ccc2N1C(=O)OC(C)C | inactive | 
Clc1ccccc1C(c1ccccc1)(c1ccccc1)n1ccnc1 |  | 14.5 µM (active)
Cc1cccc2ccccc12 | inactive | 
Cc1cc2c(cc1C(F)(F)F)N(C(=O)Nc1ccc(Oc3cccnc3C)nc1)CC2 | inactive | 
O=C=NCCCCCCN=C=O | inactive | 
COCC(C)OCC(C)OCC(C)O (stereo not given) | inactive | 
O=C(Nc1ccc(Cl)cc1)Nc1ccc(Cl)c(Cl)c1 | inactive | 
CO[C@H]1/C=C/O[C@@]2(C)Oc3c(C)c(O)c4c(O)c(c(/C=N/N5CCN(C)CC5)c(O)c4c3C2=O)NC(=O)/C(C)=C\C=C\[C@H](C)[C@H](O)[C@@H](C)[C@@H](O)[C@@H](C)[C@H](OC(C)=O)[C@@H]1C | inactive | 
Oc1ccc2ccccc2c1 | inactive | 
CCCCCCCCCCCCO | inactive | 
CN(C[C@@H](CC[N+]12CCC(C3CCCCC3)(CC1)CC2)c1ccc(Cl)c(Cl)c1)C(=O)c1cc(C(F)(F)F)cc(C(F)(F)F)c1 | inactive | 
CC(O)CC(C)(C)O (stereo not given) | inactive | 
CCCCOC(=O)CC(CC(=O)OCCCC)(OC(C)=O)C(=O)OCCCC | inactive | 
CCCCOC(=O)c1ccc(O)cc1 | inactive | 
CCCCCCCCCCCC[N+](C)(C)C |  | 76.9 µM (active)
CN1C(=O)CC[C@H]1c1cccnc1 | inactive | 
OCCO | inactive | 
O=C(O)Cn1c(=O)n(Cc2ccc(Br)cc2F)c(=O)c2ccc(Cl)cc21 | inactive | 
O=c1c(-c2ccc(O)cc2)coc2cc(O)cc(O)c12 | inactive | 
CCCCCCCCOc1ccc(C(=O)c2ccccc2)c(O)c1 | inactive | 

SMILES | outcome | AC50
Cc1cc(F)ccc1-c1cc(N2CC[C@@H](O)[C@H]2CO)ncc1N(C)C(=O)C(C)(C)c1cc(C(F)(F)F)cc(C(F)(F)F)c1 |  | 11.5 µM (active)
O=C(OCCCCCCOC(=O)c1ccccc1)c1ccccc1 | inactive | 
O=C(O)c1ccccc1-n1cc(C(=O)O)c(=O)c2cc(Nc3c(F)cc(F)cc3Cl)c(Cl)cc21 | inactive | 
CN1C(=O)N(c2ccccc2Br)Cc2cnc(Nc3ccc4c(c3)OCC(CO)O4)nc21 (stereo not given) | inactive | 
Cc1c2ccccc2c(C)c2c1ccc1ccccc12 |  | 90.5 µM (active)
CC(C)(C)c1cc(/C=C2\SC(N)=NC2=O)cc(C(C)(C)C)c1O |  | 22.7 µM (active)
COc1cc(C(=O)NC2CCN(C)CC2)ccc1Nc1ncc2c(n1)N(C1CCCC1)CC(F)(F)C(=O)N2C |  | 25.4 µM (active)
Cc1occc1C(=O)Nc1ccc(C(=O)N2CCC(F)(F)/C(=C\C(=O)N3CCC(N4CCCCC4)CC3)c3ccccc32)cc1 | inactive | 
NC(=O)c1nc(-c2cccc(-c3cc(F)ccc3OCC(F)(F)C(F)(F)F)c2)n[nH]1 | inactive | 
CC(C)(C)c1csc(-c2cc3cc(OCc4ccccc4CC(=O)O)ccc3o2)n1 | inactive | 
O=c1ccc2ccccc2o1 | inactive | 
CCCC(=O)OCCC(C)C | inactive | 
C[C@]12CC[C@@H]3c4ccc(O)cc4CC[C@H]3[C@@H]1CC[C@H]2O | inactive | 
O=c1[nH]sc2ccccc12 | inactive | 
COc1cccc([C@H](O)C2CCN(CCc3ccc(F)cc3)CC2)c1OC | inactive | 
c1ccc(C[n+]2cccc3ccccc32)cc1 |  | 13.6 µM (active)
CCCCCCCCOC(=O)c1cc(O)c(O)c(O)c1 | inactive | 
CCOC(=O)O[C@H](C)OC(=O)c1ccc2c(c1)cc(C(=O)NC1CCN(C(C)C)CC1)n2Cc1cc(-c2ccc(Cl)s2)on1 | inactive | 
CCN(Cc1cccc(S(=O)(=O)O)c1)c1ccc(C(=C2C=CC(=[N+](CC)Cc3cccc(S(=O)(=O)O)c3)C=C2)c2ccccc2S(=O)(=O)[O-])cc1 | inactive | 
CC/C(=C(/CC)c1ccc(O)cc1)c1ccc(O)cc1 |  | 89.9 µM (active)
